About 83,000 compounds went through this panel and 20% of them were active in at least one assay; those are over-represented in the sample as a whole.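 Cell lines were cultured in 96-well plates, exposed to a single compound concentration, and assessed for percent growth 48 hours later.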 Values without a mark were called inactive. The source made the active and inactive calls. Rule for the calls: active = growth percent below 10; inactive = the rest.

The test system of one assay is HCT-15 colon. The assay can be described thus: NCI-60 one-dose screen, 48 h (100 = growth as untreated, 0 = no growth, -100 = all killed). The conditions noted are these: 10 µM unless noted.
Turning to `Cc1cc2nc3c4ccccc4n(CC4=NCCN4)c3nc2cc1C`, the growth is 0.357% (active).
On the same count and under the same terms, with `Cn1cc(-c2nc(N)nnc2-c2c[nH]c3ccc(F)cc23)c2cccnc21` the figure was 51.8%; with `COc1ccc(N2N=C(c3ccc4c(c3)OCO4)CC2c2cccc(NC(=O)CCNS(=O)(=O)c3ccc(Cl)cc3)c2)cc1` (stereo not given), 33%; with `Cc1nc(Nc2ccccn2)sc1C(=O)CC(SCC(=O)Nc1ccc(Cl)cc1)c1ccccc1F` (stereo not given), 2.33% (active).
Take `Cc1cccc(-c2nc(Nc3ccc(C)c(S(N)(=O)=O)c3)c3ccccc3n2)c1`: the growth was -19.4% (active).
The same measure, in the same setting: with `CN(C)CCn1c2ccccc2c2nc3cc(C(F)(F)F)ccc3nc21` the figure was 19.4%; with `S=C(Nc1ccccc1)Nc1ccc(OCc2nc3ccccc3[nH]2)cc1`, 29.5%.

The subject of another assay is HT29 colon. Described as above. The conditions noted are these: 10 µM unless noted.
For `O=C1NC(=O)c2c1c1c3cc(Br)ccc3[nH]c1c1oc3ccc(F)cc3c21`, the growth is 36.4%.
Consider `C#CCOc1ccc(/C=N/Nc2nc(-c3ccc(F)cc3)cs2)cc1OC`, for which the growth is 78.8%.
On to `O=C1NC(=O)/C(=C/c2ccccc2OCc2cc3ccccc3nc2Cl)S1`, for which the growth was 108%.
On the same count and under the same terms, the same measure for `Cc1ccc(NCC(=O)Cn2cc(COc3ccc(C=Nc4cnc5ccccc5c4)cc3)nn2)cc1`: 116%.
For `C/C(=N\N=C1/C(=O)Nc2ccccc21)c1ccc2c(c1)Nc1ccccc1S2`, the growth is 71.5%.
As to `C/C(=N\N=C1/C(=O)Nc2ccc(Cl)cc21)c1ccc2c(c1)Nc1ccccc1S2`, the growth was -31.1% (active).
As for `CCN(CC)c1ccnc(CNCCSC(c2ccccc2)(c2ccccc2)c2ccc(C)cc2)c1`, the growth was -80.5% (active).
In the case of `Cc1cc2c(cc1Cl)C(=O)/C(=C/c1ccccc1)O2`, the growth is 38.6%.
For the compound `COc1ccc(C(=O)/C=C/c2ccc(OCc3ccc(F)cc3)c(OC)c2)cc1OC`, the growth is 10.7%.
For the compound `COc1cc(OC)c2c3nc4cc(C)c(C)cc4nc3n(CCN(C)C)c2c1`, the growth was 49.9%.
As to `N=C1N=C(SCc2nc3ccccc3[nH]2)NC(=O)/C1=C/c1ccc(Cl)cc1`, the growth was 108%.
`COc1ccc(C2CC(c3ccc(S(=O)(=O)NCCNc4nc(Nc5ccc(F)cc5)nc(N(C)C)n4)cc3)=Nc3c(N)nc(N)nc3N2)cc1` (stereo not given): the growth was 63.4%.
For `O=C(Cn1nc(-c2ccccc2)ccc1=O)N/N=C/c1ccc(N2CCOCC2)cc1`, the growth is 113%.
In the case of `CC1(C)CC[C@]2(C(=O)O)CC[C@]3(C)C(=CCC4[C@@]5(C)C[C@@H](O)[C@@H]6OC(c7cccc(Br)c7)OC[C@@]6(C)C5CC[C@]43C)C2C1` (stereo not given in full), the growth was 21.5%.
The same measure, in the same setting: the same measure for `COc1ccc(C(=O)/C=C/c2ccc(OCc3ccccc3)c(OC)c2)cc1OC`: 15.1%.
The same measure, in the same setting: the same measure for `O=C(N=Nc1c(O)[nH]c2ccc([N+](=O)[O-])cc12)c1ccc2nc(-c3ccccc3)[nH]c2c1`: 110%; for `C/C(=N\N=C\c1cc([N+](=O)[O-])ccc1Cl)c1ccc2c(c1)Nc1ccccc1S2`: 72.2%; for `C=C1CCC2C3(C)COC(c4ccc(F)cc4)OC3CCC2(C)C1C/C=C1/C(=O)OCC1O` (stereo not given): -4.77% (active).
Same read-out and setting: with `CCCSc1nc(NCCc2c[nH]c3ccccc23)c(C#N)c(-c2ccc(OC)cc2)n1` the figure was 22.5%; with `N/C(=N\c1nc2ccccc2s1)NC(=O)Nc1ccccc1Br`, -61.1% (active); with `O=C(Cn1c2c(sc1=O)[C@H]1[C@@H](O)[C@@H](O)[C@H](O)[C@@H]1CS2)N1CCOCC1`, 106%.
For the compound `COC(=O)/C=C/c1cccc2c1C(=O)NC(C)(c1cc3ccccc3oc1=O)N2` (stereo not given), the growth is 69.8%.
`Brc1ccc(-c2n(Cc3ccc4ccccc4c3)c(-c3ccccc3)c(-c3ccccc3)[n+]2Cc2ccc3ccccc3c2)cc1`: the growth was -98.9% (active).
With `COc1ccc(NC(=O)Cn2c3c(sc2=O)[C@H]2[C@@H](O)[C@@H](O)[C@H](O)[C@@H]2CS3)cc1`, the growth is 110%.
Regarding `Cc1cc2nc3c4ccccc4n(CCCN(C)C)c3nc2cc1C`, the growth was -3.59% (active).
Consider `O=S(=O)(Nc1cccc(-n2cnc3cc(-c4ccc(O)cc4)ccc32)c1)C1CC1`, for which the growth was 16.7%.
On the same count and under the same terms, with `CN(C)c1ccnc(CNCCSC2(c3ccc(C(F)(F)F)cc3)c3ccccc3C=Cc3ccccc32)c1` the figure was -61.7% (active).
Take `CN(C)c1nc(NCCNS(=O)(=O)c2ccc(C3=Nc4c(N)nc(N)nc4NC(c4ccc(C(F)(F)F)cc4)C3)cc2)nc(Nc2ccc(F)cc2)n1` (stereo not given): the growth was -69.6% (active).

For the origin of these results see PubChem BioAssay (NCI).
